High-throughput results (PubChem BioAssay)
Only some compounds are listed: those with a hit (about 7.3% of all), similar ones and a draw of the others.
NPC1 promoter act – activates the NPC1 promoter | actives 2.4% (n = 320,000) | Potency, µM (top dose mostly 9.22 µM), inactives show at the highest dose activation, actives largely listed as activators | Huh7 NPC1 promoter luciferase reporter, 24 h; note: % of control where 0% means no effect; nearly all actives have a fitted effect of over 60% in size
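In 1536-well qHTS, Huh7 cells harboring an NPC1 promoter–luciferase construct received compound for 24 h; activation was quantified by luminescence following luciferase reagent addition.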
SMN2 splice up – increases expression of the SMN2 splice variant | HEK293 SMN2-luciferase splicing reporter, luminescence, 30-36 h | actives 2.8% (n = 210,000) | Potency, µM (titrated, usually from 46.1 µM), inactives show at the top dose activity change, positive = activation, usual class: activators; note: % of control where 0% means no effect; nearly all actives have a fitted effect of over 55% in size
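qHTS luciferase splicing reporter: luminescence rises when SMN2 exon 7 is included in transfected HEK293 cells. Compound exposure lasted 30-36 h at 37C, with 4.5 mM final sodium butyrate as control, followed by a ONE-Glo read.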
ELG1 genotoxic – genotoxicity induction in ELG1-luciferase HEK293T cells | HEK293T ELG1-luciferase reporter, luminescence, 16 h | Potency, µM (titrated, usually from 46 µM), inactives show at the highest dose activity change, positive = activation, most hits filed as activators | actives 1.3% (n = 330,000) | AID 504466; note: % of control where 0% means no effect; nearly all actives have a fitted effect of over 60% in size
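Cells (2,000/well) expressing the ELG1-luciferase fusion are dosed by pin tool and kept 16 hr at 37 °C, 5% CO2. Signal comes from ONE-Glo luciferase reagent after 30 min at room temperature.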
uPA surface inh – cell surface uPA generation inhibition; actives 0.31% (n = 330,000); AID 540303; Potency, µM (highest dose often 38.3 µM), for the others: top-dose activity change, negative = inhibition, most hits filed as inhibitors; cell surface uPA generation assay, qHTS; active = well fitted inhibition curve with a large enough effect; inconclusive = small, poorly fitted or top-dose-only effect; inactive = no such curve, though single readings can be large or run the other way; tested in mouse RAW 264.7 cells; note: % is set by controls: 0 for no effect and ±100 for the full control effect; nearly all actives have a fitted effect of over 55% in size
Rab9 prom act – Rab9 promoter activation; Huh7 Rab9 promoter-luciferase reporter, luminescence, 24 h; Potency, µM (top dose mostly 9.22 µM), for the others: top-dose activation, negative = inhibition, usual class: activators; actives 2.8% (n = 320,000); note: % of control where 0% means no effect; nearly all actives have a fitted effect of over 60% in size
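Promoter activation is measured as luciferase luminescence in Huh7 cells stably transfected with a Rab9 promoter–luciferase construct, following 24 h compound exposure at 37 °C and 10 min reagent incubation at ambient temperature.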
FLuc modulator – inhibits or activates purified firefly luciferase, miR-21 counter-screen | Potency, µM (highest dose often 57.5 µM), inactives show at the highest dose activity change, negative = inhibition, usual class: inhibitors | AID 588342 | actives 6.9% (n = 360,000) | purified FLuc, Km substrates, luminescence inhibition | P08659;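 note: plate controls were vehicle for no effect and reference inhibitor for full effect; nearly all actives have a fitted effect of over 55% in size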
Target sequence (P08659 whole entry, looked up): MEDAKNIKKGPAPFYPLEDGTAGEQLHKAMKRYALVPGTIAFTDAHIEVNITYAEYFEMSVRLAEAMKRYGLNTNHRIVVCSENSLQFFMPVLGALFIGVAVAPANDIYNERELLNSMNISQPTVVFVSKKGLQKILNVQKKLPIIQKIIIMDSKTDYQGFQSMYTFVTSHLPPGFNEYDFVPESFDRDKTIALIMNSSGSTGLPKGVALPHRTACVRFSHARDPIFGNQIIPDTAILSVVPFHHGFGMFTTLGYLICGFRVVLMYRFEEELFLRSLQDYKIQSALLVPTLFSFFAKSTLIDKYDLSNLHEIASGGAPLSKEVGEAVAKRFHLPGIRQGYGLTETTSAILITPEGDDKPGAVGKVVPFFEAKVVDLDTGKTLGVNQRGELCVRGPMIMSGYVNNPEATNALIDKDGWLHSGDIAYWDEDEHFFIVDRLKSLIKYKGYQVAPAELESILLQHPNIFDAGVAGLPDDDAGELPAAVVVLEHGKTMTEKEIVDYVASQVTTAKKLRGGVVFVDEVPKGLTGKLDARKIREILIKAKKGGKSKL
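Purified P. pyralis luciferase, 10 nM final, with Km-level 10 uM D-luciferin and 10 uM ATP in 50 mM Tris acetate pH 7.5, 10 mM Mg acetate, 0.01% Tween-20, 0.05% BSA; 6-point qHTS titration about 60 µM downward; luminescence read.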
Numbers without * were called inactive; ? = inconclusive; / = no result shown; [ ] = dose if it differs, or a comment. Unless noted, calls come from the whole dose curve; as a rule, active = well fitted curve in the direction sought with a large enough effect; inconclusive = small, poorly fitted or top-dose-only effect, or another doubt; inactive = no such curve, though single readings can be large; an effect the other way counts as inactive or inconclusive. Potency is the fitted concentration of half-maximal effect.

SMILES	NPC1 promoter act	SMN2 splice up	ELG1 genotoxic	uPA surface inh	Rab9 prom act	FLuc modulator
Cc1ccc(-c2ccc(OCC(=O)N3CCOCC3)cc2)cc1	16.0%	-2.4%	?	2.0%	17.9%	19µM*
COc1ccc(CN(C(=O)c2oc3ccc(F)cc3c2C)C2CCS(=O)(=O)C2)cc1 (configuration not stated)	-3.6%	/	-6.6%	-3.7%	-0.5%	0.6%
O=C(Oc1ccc(Cl)c2cccnc12)c1cccc([N+](=O)[O-])c1	-1.6%	6.4%	-0.3%	-0.5%	-3.2%	?
CC1(C)Oc2ccc(NC(=O)c3ccco3)cc2O1	1µM*	12.6µM*	?	-15.3%	2.51µM*	6.01µM*
CC(C)c1nn2c(=O)cc(COC(=O)c3ccc(NC(=O)CCc4ccccc4)cc3)nc2s1	/	/	/	/	/	-0.5%
N/C(=N\OC(=O)c1cccc(Br)c1)c1ccc([N+](=O)[O-])cc1	-1.2%	/	2.1%	12.9%	0.1%	?
Cc1ccc(NC(=O)CN(C)C(=O)c2cc(-c3ccco3)nc3ccccc23)cc1	-3.7%	/	-4.2%	-2.7%	0.6%	23.9µM*
Cc1cc(NCCCn2ccnc2)n2ncc(-c3ccccc3)c2n1	0.398µM*	-38.4%	0.291µM*	-13.8%	0.112µM*	0.338µM*
O=C(O)/C=C\c1ccc(O)c(O)c1	/	-2.4%[20.6 µM]	/	/	/	/
CC(=O)Nc1ccc(NC(=O)COc2ccc3c(c2)CCC3)cc1	-5.4%	-4.5%	4.9%	-1.6%	-1.7%	-16.7%
Cc1c(CC(=O)O)c(=O)oc2c(C)c3occ(-c4ccc(F)cc4)c3cc12	-2.0%	/	-0.7%	1.8%	2.2%	1.6%
O=C(NCCCn1ccnc1)c1cn(-c2ccccc2)nc1-c1ccccc1	/	5.8%	/	-10.5%	/	12µM*
CCN(CC)S(=O)(=O)c1ccc(C(=O)NCCSc2c(-c3ccc(OC)cc3)[nH]c3ccccc23)cc1	/	-18.5%	/	/	/	-5.8%
O=C(CCN1C(=O)S/C(=C\C=C\c2ccccc2)C1=O)Nc1ccc(O)cc1	3.55µM*	/	13µM*	-3.2%	3.55µM*	?
COc1ccc(N2CCN(C(CNC(=O)c3ccc(C)cc3)c3ccc4c(c3)OCO4)CC2)cc1 (configuration not stated)	/	/	/	/	/	-0.3%
Cc1csc2nc(COc3ccc(NC(=O)COc4ccc(F)cc4)cc3)cc(=O)n12	/	-11.6%	/	/	/	-5.7%
CN(C)c1cccc(C(=O)N/N=C/c2ccccc2F)c1	0.708µM*	1.41µM*	1.03µM*	-12.1%	0.355µM*	0.601µM*
COc1ccc(C(=O)Nc2ccccc2C(=O)NC(Cc2ccc(O)cc2)C(=O)NNC(=O)c2ccccc2)cc1 (configuration not stated)	-1.2%	22.2%	-5.1%	-1.1%	0.4%	4.78µM*
COc1ccccc1/C=C\C(=O)NCC(=O)N/N=C/c1cccc(OC)c1O	-24.4%	/	?	-3.3%	-8.5%	-4.0%
Cn1ccnc1SCC(=O)c1cccc(C(F)(F)F)c1	2.82µM*	/	?	3.4%	3.98µM*	16.9µM*
COc1ccc(C(=O)O/N=C(\N)c2ccc(Br)cc2)cc1	?	/	15.9%	-4.4%	?	3.01µM*
CNc1nc(-c2ccccc2)[n+](-c2ccc(C)cc2)s1	13.4%	/	0.5%	8.3%	11.8%	6.75µM*
CCOc1ccc(CCNC(=O)C2CCCN(c3nnc(C)c4c(C)n(-c5ccccc5)nc34)C2)cc1 (configuration not stated)	/	/	/	/	/	0.8%
COCOc1ccccc1C(=O)/C=C/c1ccccc1	/	-1.1%	/	/	/	/
O=C(Nc1ccc2c(c1)CCC2)c1cccs1	2µM*	/	?	-0.1%	1.58µM*	6.75µM*
SMILES	NPC1 promoter act	SMN2 splice up	ELG1 genotoxic	uPA surface inh	Rab9 prom act	FLuc modulator
Cc1ccc(-n2nc(-c3ccc(N)cc3)cc2N)cc1	?	11.2µM*	?	-3.9%	?	19µM*
O=C(OCC1CCCO1)c1ccc2c(c1)N(Cc1ccccc1F)C(=O)c1ccccc1S2(=O)=O (configuration not stated)	/	/	/	/	/	-7.4%
CCOc1ccc2nc(/N=C/c3nc(-c4ccc(Br)cc4)oc3O)sc2c1	8.8%	17.4%	2.2%	8.9%	16.9%	-7.3%
CC(=O)c1c(C)[nH]c(C(=O)Nc2nc(-c3ccccc3)c(C)s2)c1C	?	/	8.9%	6.4%	?	3.01µM*
O=C(NC1CCCC1)c1ccc2nc(-c3ccco3)c(-c3ccco3)nc2c1	0.3%	/	-4.4%	2.7%	6.6%	13.5µM*
COc1ccc(S(=O)(=O)c2cc3cc(C(C)(C)C)cc(O)c3oc2=O)cc1	/	-47.5%	/	/	/	-17.7%
O=C(COC(=O)c1ccccn1)NCCc1ccc(Cl)cc1	/	/	0.3%	3.0%	/	/
O=C(Nc1cc2ccc(O)cc2oc1=O)c1ccccc1	/	/	/	/	/	5.36µM*
CCCN1C=CC(=C/C=C(\C#N)C(=O)OCC)C=C1	3.98µM*	14.1µM*	?	/	3.98µM*	6.01µM*
O=C(CN1C(=O)CC(c2ccco2)Sc2ccccc21)Nc1cccc(C(F)(F)F)c1 (configuration not stated)	/	-11.2%	/	/	/	-13.1%
O=C(CSc1cccc[n+]1[O-])Nc1cc2c(cc1Cl)C(=O)c1ccccc1C2=O	?	11.2µM*	15.8%	-4.7%	?	10.7µM*
COCc1nn2c(N)c(C#N)cnc2c1-c1ccccc1	-1.9%	29.1%	17.9%	-11.0%	-1.5%	13.5µM*
CCC(=O)Nc1ccc(CC)cc1-c1nc2ccccc2n(CC(=O)c2ccc(OC)cc2)c1=O	/	/	/	/	/	-2.1%
O=C(Oc1ccccc1)N1CCC2(CC1)CN(c1ccccn1)C2	/	-27.4%	/	/	/	/
O=[N+]([O-])c1ccc(/C=N/NC2=NS(=O)(=O)c3ccccc32)cc1	-4.5%	7.8%	2.6%	7.1%	-1.0%	15.1µM*
CNC(=O)c1oc(-c2ccccc2)nc1C	1.2%	-3.6%	-3.6%	-17.0%	-6.9%	-0.3%
O=C(Nc1nccs1)c1ccc2ccccc2c1	3.16µM*	/	13.8%	?	3.16µM*	3.01µM*
O=C(Nc1ccc2c(c1)C(=O)NC2=O)c1ccc2ncsc2c1	?	11.2µM*	?	-0.2%	?	?
CCc1ccccc1NC(=O)CCCN1C(=O)CCn2nc(-c3cn(C)c4ccccc34)cc21	/	/	/	/	/	0.1%
CC(C)=CC(=O)NCCc1ccccc1	/	12.6µM*	/	-25.1%	/	13.5µM*
Cc1ccc(C(C)C)c(OCC(=O)NCC2(N3CCOCC3)CCCCC2)c1	/	/	/	/	/	-12.0%
CCC(=O)c1ccc(N2CCC(C)CC2)c(F)c1	7.9%	/	13.1%	-4.1%	29.4%	21.3µM*
CSc1nc2ccc(NC(=O)c3ccc(=O)[nH]c3)cc2s1	1.2%	/	13.7%	3.5%	12.1%	?
CCc1ccc(NC(=O)c2n[nH]c(=O)c3ccccc23)cc1	3.16µM*	/	?	-5.7%	2.51µM*	?
